Measurements published in PubChem BioAssay (NCATS).
Where “and” joins values, the source holds several entries; their conditions need not be identical. Identical values can stand only once. Results filed as inconclusive are left out. A structure can be active in one record and inactive in another. Calls of active or inactive are those of the source. The call rests on the fitted dose curve; in most records, active means well fitted curve in the direction sought with a large enough effect; inconclusive means small, poorly fitted or top-dose-only effect, or another doubt; inactive means no such curve, though single readings can be large; an effect the other way counts as inactive or inconclusive.

What was measured:
[1] = Viability qHTS for spleen associated tyrosine kinase inhibitor (SYKi) naive MV4-11 cells (AID 1963823); further: nearly all actives have a fitted effect of over 40% in size
Outline: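 SYKi-naive MV4-11 AML cells, 500 per well, were exposed to library compounds for 72 hr at 37 C, 5% CO2. Viability was then read by CellTiter-Glo luminescence after 10 min at room temperature.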

[2] = Viability qHTS for spleen associated tyrosine kinase inhibitor (SYKi) drug resistant MV4-11 cells (AID 1963824); further: nearly all actives have a fitted effect of over 35% in size
Outline: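 CellTiter-Glo luminescence, read 10 min after reagent addition, reports viability after a 72 hr compound exposure. Cells are an MV4-11 line made resistant to SYK inhibition, seeded at 500 per well onto compound-containing plates.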

[3] = Cellular viability qHTS for adrenocortical cancer (ACC) cell line SW-13 (AID 1963989); conditions: SW-13 ACC cells viability, CellTiter-Glo, 48 h; activity (max response): stronger effect = lower value; further: nearly all actives have a fitted effect of over 65% in size;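 on activity (max response): cells grown in serum-free medium with ITS supplement; on the % scale 0 is the no-effect control and ±100 the full control effect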
Outline: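 SW-13 cells in ITS-supplemented serum-free DMEM were plated overnight, then exposed for 48 h at 37C to compound titrations (up to 46 uM final). Viability was read by CellTiter-Glo luminescence; four-parameter logistic fits gave IC50 and efficacy.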

[4] = Cellular viability qHTS for adrenocortical cancer (ACC) cell line NCI-H295R (AID 1963990); further: nearly all actives have a fitted effect of over 60% in size
Outline: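 Luminescent ATP read-out (CellTiter-Glo, 20 min RT) after 48 h drug exposure of NCI-H295R cells; a titration up to 46 uM final. Data normalized to doxorubicin (100% inhibition) and DMSO (0%); 4-parameter fit gives IC50, max response.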
Potency means the concentration at half of the fitted maximal effect.

COC1=C(OC)C(=O)C(C/C=C(\C)CC/C=C(\C)CC/C=C(\C)CC/C=C(/C)CC/C=C(\C)CC/C=C(\C)CC/C=C(\C)CC/C=C(\C)CC/C=C(\C)CCC=C(C)C)=C(C)C1=O
inactive: Potency [1] | Potency [2] | activity (max response) [3] 3.03% | Potency [4]

CC(C(=O)O)c1cccc(Oc2ccccc2)c1 (stereo unspecified)
inactive: Potency [1] | Potency [2] | activity (max response) [3] 9.95% | Potency [4]

CCN1CCN(Cc2ccc(Nc3ncc(F)c(-c4cc(F)c5nc(C)n(C(C)C)c5c4)n3)nc2)CC1
active: Potency [1] 146 nM and 148 nM | Potency [2] 366 nM and 417 nM | Potency [3] 15.8 µM | Potency [4] 4.47 µM

CC(=O)OCC1=C(C(=O)O)N2C(=O)[C@@H](NC(=O)Cc3cccs3)[C@H]2SC1
inactive: Potency [1] | Potency [2] | activity (max response) [3] 10.2% | Potency [4]

Nc1ncnc2c1c(-c1cccc(OCc3ccccc3)c1)cn2C1CC(CN2CCCC2)C1 (stereo unspecified)
active: Potency [1] 517 nM | Potency [2] 1.3 µM | Potency [3] 25.1 µM | Potency [4] 2.24 µM

CC(=O)N[C@H]1CSSC[C@@H](C(N)=O)NC(=O)[C@H](C(C)C)NC(=O)[C@H](C)NC(=O)[C@H](Cc2cnc[nH]2)NC1=O
inactive: Potency [1] | Potency [2] | activity (max response) [3] -0.986% | Potency [4]

Clc1cc2c(NC3CCCC3)nnc(-c3ccncc3)c2cc1Cl
inactive: activity (max response) [3] -2.48% | Potency [4]
inactive and 18.6 µM (active): Potency [1]
active: Potency [2] 13.2 µM

CN[C@@H]1[C@@H](O)[C@@H](O[C@@H]2[C@H](O)[C@H](O[C@H]3OC(CN)=CC[C@H]3N)[C@@H](N)C[C@H]2N)OCC1(C)O (stereo partly specified)
inactive: Potency [1] | Potency [2] | activity (max response) [3] 5.55% | Potency [4]

CC(=O)Nc1ccc(OC(=O)c2ccccc2OC(C)=O)cc1
inactive: Potency [1] | Potency [2] | activity (max response) [3] 8.82% | Potency [4]

C[C@H](CCC(=O)O)[C@H]1CC[C@H]2[C@@H]3[C@@H](O)C[C@@H]4C[C@H](O)CC[C@]4(C)[C@H]3CC[C@]12C
inactive: Potency [1] | Potency [2] | activity (max response) [3] -9.5% | Potency [4]

CNCc1ccccc1
inactive: Potency [1] | Potency [2] | activity (max response) [3] 8.2% | Potency [4]

CCCc1ccc(OCC(=O)N2CCN(C(=O)COc3ccc(CCC)cc3OC)CC2)c(OC)c1
inactive: Potency [1] | Potency [2] | activity (max response) [3] 4.95% | Potency [4]

C[C@@H]1CCN(C(=O)[C@H](CCCN=C(N)N)NS(=O)(=O)c2cccc3c2NC[C@H](C)C3)[C@@H](C(=O)O)C1
inactive: Potency [1] | Potency [2] | activity (max response) [3] 1.57% | Potency [4]

CCCCCCCCCCCCCCCC[N+](C)(C)Cc1ccccc1
active: Potency [1] 2370 nM | Potency [2] 1.88 µM | Potency [3] 8.2 µM | Potency [4] 8.2 µM

COc1ccc(-c2cc(C(O)C3CCCCN3)c3ccccc3n2)cc1 (stereo unspecified)
active: Potency [1] 525 nM | Potency [2] 1.66 µM | Potency [3] 28.2 µM | Potency [4] 11.2 µM

NCCCC[C@H](N[C@@H](CCc1ccccc1)C(=O)O)C(=O)N1CCC[C@H]1C(=O)O
inactive: Potency [1] | Potency [2] | activity (max response) [3] 4.67% | Potency [4]

O=C(c1ccccc1)c1ccccc1
inactive: Potency [1] | Potency [2] | activity (max response) [3] 13.9% | Potency [4]

CC(C)(O)[C@H]1CC[C@@](C)([C@H]2[C@@H](O)C[C@@]3(C)[C@@H]4C[C@H](O[C@@H]5O[C@H](CO)[C@@H](O)[C@H](O)[C@H]5O)[C@H]5C(C)(C)[C@@H](O[C@@H]6OC[C@@H](O)[C@H](O)[C@H]6O)CC[C@@]56C[C@@]46CC[C@]23C)O1
inactive: Potency [1] | Potency [2] | activity (max response) [3] 1.01% | Potency [4]

CC(C)=CCC[C@](C)(O[C@@H]1O[C@H](CO[C@@H]2O[C@H](CO)[C@@H](O)[C@H](O)[C@H]2O)[C@@H](O)[C@H](O)[C@H]1O)[C@H]1CC[C@]2(C)[C@@H]1[C@H](O)C[C@@H]1[C@@]3(C)CC[C@H](O[C@@H]4O[C@H](CO)[C@@H](O)[C@H](O)[C@H]4O[C@@H]4O[C@H](CO)[C@@H](O)[C@H](O)[C@H]4O)C(C)(C)[C@@H]3CC[C@]12C
inactive: Potency [1] | Potency [2] | activity (max response) [3] -6.63% | Potency [4]
